Compound activity as filed in PubChem.
Only some compounds are listed: those with a hit (about 1.5% of all), similar ones and a draw of the others.
CRFBP-R2 agonist: agonists of human CRF-binding protein/CRF-R2 receptor complex; actives 0.46% (n = 350,000); activation, % at 13.2 µM; HEK293 CRF-R2/CRF-BP, calcium dye fluorescence (FLIPR); percent of saturating CRF peptide response;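 active = activation of at least 50%, plus an integration ratio under a set limit after plate pattern correction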;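 also: plate controls were neutral control wells without compound for no effect and CRF at EC100 for full effect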
CRFR2-BP antag: antagonists of CRF-binding protein/CRF-R2 receptor complex; HEK293 CRF-R2/CRF-BP, CRF-induced calcium fluorescence; inhibition, % at 11.8 µM; AID 588475; actives 0.59% (n = 350,000);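 active = inhibition of the ligand-induced calcium signal above about 50% at the single tested concentration, limit read from the data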
V-ATPase pH: regulators of yeast V-ATPase proton transport; S. cerevisiae, pHLuorin cytosolic pH fluorescence; AID 504577; response, % at 10 µM; actives 0.37% (n = 350,000); in the data active = response mostly above about 7.3%, no sharp cut-off; inactive = mostly below about 5.4%; also: actives read high
NTR1 agonist: NTR1 (human) agonism; P30989; NTR1-U2OS beta-arrestin-GFP spot imaging, agonist mode; activation, % at 20 µM; actives 0.17% (n = 330,000); AID 493036;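 active = activation at or above 40% of the spot to cytoplasm intensity ratio, with at least 20 cells analyzed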;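 also: 0% = DMSO without peptide and 100% = 100 nM NTR1 peptide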
Target sequence (P30989 whole entry, looked up): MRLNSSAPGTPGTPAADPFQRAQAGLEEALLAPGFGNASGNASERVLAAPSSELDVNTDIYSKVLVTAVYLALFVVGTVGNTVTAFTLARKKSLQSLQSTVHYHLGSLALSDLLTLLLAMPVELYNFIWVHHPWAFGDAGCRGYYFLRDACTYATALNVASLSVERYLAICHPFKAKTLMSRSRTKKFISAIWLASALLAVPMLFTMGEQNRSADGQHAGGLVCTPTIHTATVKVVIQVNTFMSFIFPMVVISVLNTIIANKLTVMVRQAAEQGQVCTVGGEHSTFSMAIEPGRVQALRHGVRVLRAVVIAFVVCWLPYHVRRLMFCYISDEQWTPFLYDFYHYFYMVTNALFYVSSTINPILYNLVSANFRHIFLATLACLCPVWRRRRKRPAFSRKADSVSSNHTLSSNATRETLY
* hit, by the source's call; nt = not tested or not shown.

SMILES	CRFBP-R2 agonist	CRFR2-BP antag	V-ATPase pH	NTR1 agonist
Cc1cc(-n2c(C)cc(C(=O)CSc3nc4ccccc4c(=O)n3Cc3ccco3)c2C)no1	68*	-51	3	7
O=C(NCc1cccc(F)c1)C1CCC(=O)N(CCc2cccc(F)c2)C1 (stereo unspecified)	0	-11	1	1
CC1N(O)C(c2ccc(Cl)cc2Cl)N(O)C1(C)C (stereo unspecified)	0	8	1	1
COc1ccc(NC(=O)CNC(=O)Cn2c(C)cc3ccccc3c2=O)cc1OC	0	-6	0	2
O=c1nc2n(CCO)c3ccccc3cc-2c(=O)[nH]1	3	-20	0	nt
O=[N+]([O-])c1ccc(C=CC=Cc2ccccc2)cc1	-1	8	0	nt
N#C/C(=C\c1ccc([N+](=O)[O-])o1)C(=O)Nc1ccc(F)cc1	10	-29	114*	2
CCOc1ccc(C(=O)OCC(=O)Nc2cccnc2Cl)cc1OCC	1	103*	-2	-2
O=C(Nc1ccc(F)cc1)c1nc(S(=O)(=O)Cc2ccccc2)ncc1Cl	-1	56*	1	-2
Cc1ccccc1Cn1nc(C)c(NC(=O)c2cc(-c3cccs3)on2)c1C	2	57*	0	2
COc1ccccc1CNC(=O)CN1C(=O)NC2(CCC(C)CC2)C1=O (stereo unspecified)	-1	-5	-2	-1
COc1ccc(Cc2nnc(NC(=O)CS(=O)(=O)c3ccccc3)s2)cc1OC	-2	9	-1	-2
COc1ccc(C/C(N)=N/OC(=O)CCc2ccccc2)cc1	-2	5	2	1
COC(=O)C1=C(C)N(CCc2ccc(OC)c(OC)c2)C(=O)C1	2	6	31*	2
Cc1cc(=O)oc2c(C)c(OC(C)C(=O)NCC(O)c3ccccc3)ccc12 (stereo unspecified)	-1	2	3	0
CCCN1C(=O)/C(=C\C=C2/Sc3ccccc3N2CCO)SC1=S	19	-3	-1	-1
CN1Cc2c(N3CCOCC3)nc(SCc3ccccc3)c(C#N)c2CC1(C)C	64*	-75	-5	3
O=C(O)C1=C[C@H](c2csc3ccccc23)C[C@H](OCCCCO)O1	0	-7	1	1
C[C@H](CO)N1C[C@H](C)[C@@H](CN(C)S(=O)(=O)c2cn(C)cn2)Oc2ccc(NC(=O)NC3CCCCC3)cc2C1=O	0	5	-1	-1
Cc1cc2oc(=O)cc(-c3cc4ccccc4o3)c2cc1O	1	-8	-10	3
O=C(NC1CC1)c1cccc2c1C(=O)c1ccc(N3CCC(Cc4ccccc4)CC3)cc1S2(=O)=O	83*	-40	3	-2
CNC(=O)C[C@H]1C(=O)N(Cc2ccccc2)C[C@@H]1Cc1ccccc1	-1	-3	-1	nt
O=C(CCCc1cccs1)Nc1ccc2c(c1)OCO2	2	58*	3	0
Cc1ccc(SCC(=O)Nc2ccc(N3CCN(c4ccccc4)CC3)c(F)c2)cc1	0	0	0	0
COC(=O)c1cc2sc(Cl)cc2n1CC(=O)Nc1ccc(OC)c(OC)c1OC	55*	-51	2	2
SMILES	CRFBP-R2 agonist	CRFR2-BP antag	V-ATPase pH	NTR1 agonist
CC(C)(C)S(=O)(=O)N1C[C@H]2CC/C=C\C/C=C\2[C@@H]1CCO	0	5	-4	nt
CCOc1ccc(-n2c(C)cc(/C=C3/C(=N)N4C(=NC3=O)SN=C4S(C)(=O)=O)c2C)cc1	2	93*	-3	4
CCc1cc(-c2nnn(CCC3COCCO3)c2CC)ccc1-c1cn(Cc2ccccc2)nn1 (stereo unspecified)	3	-7	3	nt
CCc1ccc(CNC(=O)CCCC(=O)n2nc(C)c3ccccc32)cc1	-1	4	1	3
CCCCCCCOC(=O)C[N+](C)(C)CCOC1CC2CCC1(C)C2(C)C (stereo unspecified)	111*	-158	-1	nt
Cc1ccc(C(=O)c2cc([N+](=O)[O-])ccc2N2CCCCC2)c(C)c1	133*	-130	-3	2
COc1ccc(C2=CC(c3ccc(Cl)cc3)n3cnnc3N2)cc1OC (stereo unspecified)	80*	-49	1	7
CC(=O)N(CCc1ccccc1)Cc1cc2ccc(C)c(C)c2[nH]c1=O	9	-20	0	1
COc1ccc(C(=O)Nc2cc(=O)n(C)c(=O)n2C)cc1	0	104*	4	1
Cc1ccc(NS(=O)(=O)c2cccc3nsnc23)cc1	-1	75*	6	-2
C=CCN1C(=O)/C(=C/c2ccc(O)cc2)S/C1=N/c1nccs1	65*	-73	7	8
Cc1ccc(NS(=O)(=O)c2ccc(C(=O)N3CC(C)OC(C)C3)cc2)cc1 (stereo unspecified)	83*	-29	0	3
C=CCN1C(=O)/C(=C/c2ccc(OC)cc2)S/C1=N/c1nccs1	0	-3	-1	6
CC1CCc2sc(C(=O)N3CCN(c4ncccn4)CC3)cc2C1 (stereo unspecified)	-1	-8	-4	0
CCOC(=O)c1sc(NC(=O)CN(CC(C)C)CC(C)C)c(C(=O)OCC)c1C	-1	74*	-1	-2
Nc1ccc2cc3[nH]c4cc(N)ccc4c3nc2c1	175*	-130	-49	nt
COc1ccc(/C=c2\s/c(=C(/C#N)C(=O)NCc3ccco3)n(-c3ccccc3)c2=O)cc1	25	-73	-10	2
Cc1cccc(NC(=O)CN2C(=O)S/C(=C\c3ccc(O)c([N+](=O)[O-])c3)C2=O)c1	-1	20	1	0
COc1ccc(C2C(C(=O)c3cccs3)=C(O)C(=O)N2c2cccc(C)n2)cc1 (stereo unspecified)	0	5	3	0
O=C(NNC(=O)c1oc2ccccc2c1-n1cccc1)c1ccco1	-3	97*	-3	0
CCCCN1CC(COCc2ccccc2)Oc2cccc(OCCN3C(=O)[C@@H]4[C@H](C3=O)C3C=C[C@H]4C3)c2S1(=O)=O (stereo partly specified)	172*	-178	4	nt
COc1ccc(NC(=O)c2cccs2)cc1	-1	5	21*	1
COc1ccc(C)cc1NC(=O)C(OC(=O)CNC(=O)c1ccc(Oc2ccccc2)cc1)c1ccccc1 (stereo unspecified)	2	1	-2	1
COc1ccc(C(=O)c2sc3nc(C)cc(-c4cccs4)c3c2N)cc1	67*	-70	-1	nt
CC(/C=N/NC(=O)c1ccncc1)=C\c1ccc(C(C)C)cc1	1	-35	0	11
SMILES	CRFBP-R2 agonist	CRFR2-BP antag	V-ATPase pH	NTR1 agonist
Cc1ccc(S(=O)(=O)c2nnn3c2nc(N2CCOCC2)c2ccccc23)c(C)c1	-1	106*	0	1
COc1ccc(N(C(=O)c2ccco2)C(C(=O)NC2CCCC2)c2ccc(N3CCOCC3)cc2)c(OC)c1 (stereo unspecified)	0	53*	3	1
O=C(Nc1cccc2c1CCCC2)c1cc([N+](=O)[O-])ccc1Cl	4	-14	9.7*	4
CCc1ccc(OCCOCC(O)CNC(C)(C)C)cc1 (stereo unspecified)	58*	-15	0	1
CCCc1nc(SCc2ccc(Cl)cc2Cl)n[nH]1	0	59*	0	1
c1ccc(-c2nc3nonc3nc2-c2ccccc2)cc1	-1	54*	7	1
